Pf growth 48h: inhibits P. falciparum growth in the first generation, 48 h; P. falciparum luciferase growth in erythrocytes, 48 h; Potency, µM (titrated, usually from 28.7 µM), for inactives: top-dose activity change, negative = inhibition, hits mostly inhibitors; 5.9% of 310,000 active; AID 504832; further: potency means the concentration at half of the fitted maximal effect; on the % scale 0 is the no-effect control and ±100 the full control effect
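Compounds are pin-transferred into medium, infected erythrocytes (2% hematocrit, 0.1% parasitemia final) are added, and plates sit one parasite generation at 37 C in 5% CO2. Detection reagent is then added and luminescence measured.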
Shiga inhibitor: inhibitors of Shiga toxin in Vero cells. Vero cells, Shiga toxin protein synthesis inhibition reporter. inhibition, % at 38.7 µM. 9.2% of 290,000 active. AID 2315; in the data active means inhibition mostly above about 28%, no sharp cut-off; inactive means mostly below about 43%; further: 0% is about no effect
MARV entry inh: Marburg virus entry inhibition | 1.8% of 300,000 active | Potency, µM (series often up to 37.8 µM), inactives show at the highest dose activity change, negative = inhibition, actives largely listed as inhibitors | AID 540276 | Marburg virus pseudotyped entry inhibition, cell reporter; calls by dose curve; tested in HEK293 cells; further: potency means the concentration at half of the fitted maximal effect; on the % scale 0 is the no-effect control and ±100 the full control effect
Pf growth 96h: P. falciparum growth inhibition at 96 hour, primary screen for plastid delayed-death inhibitors | P. falciparum luciferase reporter growth, 96 h | Potency, µM (titrated, usually from 28.7 µM), for the others: at the top dose activity change, negative = inhibition, actives largely listed as inhibitors | 6.9% of 320,000 active; further: potency means the concentration at half of the fitted maximal effect; on the % scale 0 is the no-effect control and ±100 the full control effect
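P. falciparum expressing integrated firefly luciferase, in erythrocytes at 2% hematocrit, 0.05% parasitemia, incubated with compounds 96 h at 37 C, 5% CO2. Growth inhibition read as loss of luminescence; two-generation exposure targets delayed-death apicoplast inhibitors.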
Cycloheximide cs: counter-screen for Shiga toxin inhibitors: cycloheximide protein synthesis inhibition; cell reporter, cycloheximide protein synthesis inhibition counterscreen; max response, %; 12% of 300,000 active; in the data active means max response mostly above about 13%, no sharp cut-off; inactive means mostly below about 14%; further: read at 38.3 µM for the half of the compounds with a filed dose; 0% is about no effect
LASV entry inh: Lassa virus entry inhibition; 1.2% of 300,000 active; Lassa virus pseudotype entry inhibition, cell reporter; Potency, µM (top dose mostly 37.9 µM), without a hit: at the highest dose activity change, negative = inhibition, most hits filed as inhibitors; calls by dose curve; tested in HEK293 cells; further: potency means the concentration at half of the fitted maximal effect; on the % scale 0 is the no-effect control and ±100 the full control effect; nearly all actives have a fitted effect of over 50% in size
Numbers without * were called inactive; ? = inconclusive; / = not tested or not shown; + = active, no number; [ ] = dose if it differs, or a comment. Most compounds without a hit are left out; they make up all but 19% or so of the library. Unless noted, the call rests on the fitted dose curve; in most records, active means well fitted inhibition curve with a large enough effect; inconclusive means small, poorly fitted or top-dose-only effect, or another doubt; inactive means no such curve, though single readings can be large or run the other way.

SMILES	Pf growth 48h	Shiga inhibitor	MARV entry inh	Pf growth 96h	Cycloheximide cs	LASV entry inh
O=S(=O)(c1ccc(-c2nnco2)cc1)N1CCCCC1	9%	-5	7%[46.1 µM]	0%	-3	?
COc1ccc2[nH]cc(CCNC(=O)Cc3ccc(Br)cc3)c2c1	-14%	-7	?	?	-3	?
O=C(Cc1ccc(Cl)cc1)OCC(=O)N1CCCCCC1	/	/	5%	/	/	-2%
CC(=O)NC(NC(C)=O)c1ccc(N(C)C)cc1	20%	10	19%	7%	-2	11%
CCN(CC)S(=O)(=O)c1ccc(N/N=C(\C)c2ccncc2)nc1	?	3	?	12%	-6	2%[46.1 µM]
O=C(CNC(=O)c1ccc(Cl)cc1Cl)OCCOc1ccccc1	73%	/	?	60%	/	30%
COC(=O)c1sc2nc(N3CCCCC3)c3c(c2c1N)CCCC3	/	8	-29%	?	9	?
Cc1nn(C)c2c1c(C(F)(F)F)cc(=O)n2Cc1ccc(Br)cc1F	/	/	/	/	/	-3%[46.1 µM]
Cc1oc(-c2ccccc2F)nc1CS(=O)(=O)CC(=O)NCCCN1CCN(C)CC1	-3%	11	/	10µM*	-5	/
COc1ccc(OC)c(CNC(=O)Cc2c(C(=O)O)[nH]c3ccccc23)c1	1%	-8	?	9.3µM*	1	-14%
O=C(CSc1ccc(Cl)cc1)Nc1ccc(-c2nc3ccccc3[nH]2)cc1	4.1µM*	24	?	10%	-2	-17%
COc1ccccc1CNC(=O)C1CCC(CNS(=O)(=O)c2ccc(F)cc2)CC1 (stereo unspecified)	0%	3	?	0%	-2	-3%[46.1 µM]
COc1ccc(-c2csc(C)n2)cc1	96%	56*	6%	?	31*	6%
COC(=O)c1ccc(NC(=S)N(Cc2cccnc2)Cc2ccco2)cc1	?	22	/	?	-2	/
CC(C)(C)c1cc(CN2CCCCC2)cc(C(C)(C)C)c1O	-10%	-11	0%	/	-2	/
O=C(c1ccc(Cl)cc1)N1N=CCC1(O)c1ccc(Cl)cc1 (stereo unspecified)	13%	38	/	0%	22*	/
CCOc1ccccc1NC(=O)CN(c1cc(C)cc(C)c1)S(=O)(=O)c1c(C)nn(C)c1C	/	/	/	/	/	-17%[46.1 µM]
O=c1c2ccccc2sn1-c1ccc(F)cc1	10µM*	/	/	?	/	/
CSC(=CC(=O)c1ccc(F)cc1)SC	45%	18	16%[46.1 µM]	40%	26*	1%
COc1ccccc1OC(=O)c1cc2ccccc2oc1=O	-1%	18	?	?	0	?
CCN(CC)S(=O)(=O)c1cc(NC(=O)[C@@H](NC(N)=O)C(C)C)ccc1C	3%	-21	7%[46.1 µM]	0%	-1	-17%
Cc1ccc(-n2c3c(c(=O)[nH]c2=O)C(NS(=O)(=O)c2ccc(Cl)cc2)(C(F)(F)F)C(=O)N3)cc1 (stereo unspecified)	?	-5	20%[46.1 µM]	13µM*	-3	-19%[46.1 µM]
C=CCN(c1ccccc1)S(=O)(=O)c1ccc2[nH]cc(C(=O)NCCOC)c(=O)c2c1	?	-6	/	4.7µM*	-2	/
Cc1ccccc1-n1c(O)c(/C=N/Nc2nc3c(c(=O)n(C)c(=O)n3C)n2C)c(=O)[nH]c1=S	9%	-3	30%	-5%	-2	16%
COCCn1c(SCC(=O)c2c(C)[nH]c3ccccc23)nc2cc(C(=O)NC(C)C)ccc2c1=O	/	/	/	/	/	-21%[46.1 µM]
SMILES	Pf growth 48h	Shiga inhibitor	MARV entry inh	Pf growth 96h	Cycloheximide cs	LASV entry inh
Cc1cc(NC(=O)CCC(=O)N(CC(=O)NC2CCCC2)c2ccccc2)no1	?	-3	-1%	15µM*	1	?
COC(=O)C1=C(C)N(Cc2ccccc2)C(=NCc2cccc(C(F)(F)F)c2)N[C@H]1c1cccc(C(F)(F)F)c1	?	12	/	7%	-1	/
O=C(Nc1cccnc1)c1ccc2ccccc2c1O	65%	39*	?	0.47µM*	33*	-18%
Cc1cccc(-c2nnn(CC/C(N)=N/O)n2)c1	84%	+	?	61%	23*	6%
O=C(/C=C(\O)c1ccc(Cl)cc1)C(=O)NNC(=O)C(O)(c1ccccc1)c1ccccc1	7%	-11	?	33%	-2	6%
CCCCCOP(=O)(c1ccccc1)c1ccccc1	12µM*	-6	-22%	9.3µM*	-2	5%
Cc1cc(C)n(-c2nc(-c3ccc(Cl)cc3)cs2)n1	59%	5	2%[46.1 µM]	/	9	28%
Nc1nnc(CC(=O)N/N=C/c2ccc(-c3cccc(C(=O)O)c3)o2)s1	18%	142*	3%	20%	61*	7%

Bioassay records from PubChem.
